High-throughput results from PubChem.
tim23-1 inh – growth inhibitors of tim23-1 mutant yeast, primary screen, luminescence, uHTS. S. cerevisiae tim23-1 growth, BacTiter-Glo luminescence, 24 h. 1.3% of 330,000 active. AID 463212, 2010. inhibition, % at 20 µM;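 active means growth inhibition of the mutant yeast at or above 50%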;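 further: temperature-sensitive mutant grown at 25 °C; plate controls were DMSO-treated mutant yeast for no effect and medium wells lacking yeast for full effect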
NALP1 yeast inh – NALP1 inflammasome inhibitors in reconstituted yeast, colorimetric, S. cerevisiae, triplicate retest; S. cerevisiae NALP1/ASC/caspase-1 growth, X-gal OD620, 72 h; inhibition, % at 10 µM; 0.61% of 280,000 active; in the data active means inhibition mostly above about 24%, no sharp cut-off; inactive means mostly below about 32%
tim10-1 inh – growth inhibitors of tim10-1 mutant yeast, primary screen, luminescence, uHTS | S. cerevisiae tim10-1 ts strain growth, BacTiter-Glo, 24 h | inhibition, % at 20 µM | 2.2% of 330,000 active;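 active means inhibition of at least 40%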;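 further: mutant grown at 25 °C; 0% = DMSO wells with yeast and 100% = wells holding no yeast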
NLRP3 yeast inh – NALP3 inflammasome inhibitors in reconstituted yeast, primary screen, luminescence, uHTS. Yeast reconstituted NLRP3/ASC/caspase-1, beta-gal luminescence, 24 h. inhibition, % at 10 µM. 0.39% of 330,000 active;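 active means inhibition of 50% or more; inactive means inhibition below 50%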;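 further: plate controls were induced DMSO wells for no effect and uninduced yeast grown without galactose for full effect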
TIM10 inh – growth inhibitors of isogenic TIM10 control yeast, primary screen, counter-screen for tim10-1 yeast inhibitor project, luminescence, uHTS. inhibition, % at 10 µM. 1.4% of 330,000 active. S. cerevisiae TIM10 strain growth, BacTiter-Glo luminescence, 24 h;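 active means inhibition of 40% or more at the single tested concentration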;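 further: wild-type TIM10 isogenic control strain grown at permissive 25 °C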
tim10-1 conf – growth inhibitors of tim10-1 mutant yeast, confirmation, single concentration, luminescence, S. cerevisiae; 56% of 7,400 active; S. cerevisiae tim10-1 ts strain growth, BacTiter-Glo, 24 h; inhibition, % at 20 µM; shares compounds with tim10-1 inh;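 active means inhibition of yeast growth at or above a set limit in either of two repeat tests at 20 µM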;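 further: tim10-1 mutant grown at permissive 25 °C to find synthetic lethal compounds; 0% = DMSO yeast wells and 100% = medium wells without yeast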
TIM10 conf – growth inhibitors of wild-type TIM10 yeast, confirmation, counter-screen for tim10-1 synthetic lethality project, single concentration, luminescence, S. cerevisiae; inhibition, % at 10 µM; S. cerevisiae tim10 strain growth, BacTiter-Glo luminescence, 24 h; AID 463215, 2010; shares compounds with TIM10 inh; 63% of 4,600 active;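 active means inhibition of yeast growth at or above a set limit in either of two replicates at 10 µM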;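 further: this counterscreen used the strain with wild-type TIM10; 0% = yeast with DMSO and 100% = medium wells lacking yeast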
* = called active by the depositor; / = no result given. Compounds with a hit are over-represented: about 4% of the library has one in this group of screens.

SMILES	tim23-1 inh	NALP1 yeast inh	tim10-1 inh	NLRP3 yeast inh	TIM10 inh	tim10-1 conf	TIM10 conf
C/C(=N\N=C1\NC(=O)C(CC(=O)Nc2ccc(C)c(Cl)c2)S1)C(C)(C)C (stereo not given)	20.6	0.8	51.8*	-4.5	43.9*	32.3*	23.4
Cc1cc(C(=O)NCC23CC4CC(CC(C4)C2)C3)c(C)o1	45.4	1.3	45.4*	25.9	40.0*	26.8	33.8*
CN(Cc1ccccc1)C(=C(Cl)Cl)C(=C1NCCN1)[N+](=O)[O-]	0.5	35.5	-12.1	3.9	-8.1	/	/
Cc1nc2ccccn2c1C(=O)/C=C/c1cccc([N+](=O)[O-])c1	38.2	10.9	50.4*	22.1	51.5*	43.6*	54.0*
CCOc1ccc(-c2nnc3ccc(SC(C)C)nn23)cc1	40.8	0.0	47.8*	33.8	41.5*	44.6*	51.2*
CCCC(=O)NC(=S)Nc1cccc(C(C)=O)c1	14.9	21.5	26.3	21.0	11.0	/	/
Cc1cccc(-n2ncc3c(=O)[nH]c(SCC(=O)NCCC4=CCCCC4)nc32)c1	-1.7	/	-15.1	8.5	1.8	/	/
COc1ccc(NC(=O)c2ccc(CN3CCN(c4ccccc4)CC3)cc2)cc1OC	16.7	4.2	27.9	17.4	4.4	/	/
O=C(Nc1ccccc1C(=O)N/N=C/c1ccco1)c1ccccc1	24.1	17.6	41.3*	10.0	12.0	26.2	/
c1ccc(Nc2cc(-c3ccccc3)nc3ncnn23)cc1	34.6	21.3	48.0*	14.0	56.7*	42.7*	48.3*
O=C(CSc1nnc(NC(=O)c2ccc(S(=O)(=O)N3CCOCC3)cc2)s1)Nc1ccccc1C(F)(F)F	-11.1	15.3	11.0	1.4	-14.4	/	/
CCOc1ccccc1C(=O)NC(C(=O)NCc1ccccc1OC)C(C)C (stereo not given)	17.4	1.8	1.2	14.0	19.1	/	/
O=C(c1ccco1)N1CCN(C(=O)c2cc3sccc3n2Cc2ccccc2)CC1	47.0	8.0	41.8*	-0.9	43.2*	42.8*	33.7*
NNc1nc2c(Cl)ccc(Cl)c2s1	47.2	14.9	58.1*	0.8	53.5*	58.2*	2.6
O=C(C1CCN(S(=O)(=O)c2ccccc2F)CC1)N1CCN(Cc2ccc3c(c2)OCO3)CC1	6.1	/	-16.4	12.5	7.9	/	/
C[C@@H](N)C(=O)NC[C@H]1O[C@@H](n2cnc3c(N)ncnc32)[C@H](O)[C@@H]1O	23.0	/	-6.2	/	-9.0	/	/
CCc1cccc(NC(=O)c2sc3nc4n(c(=O)c3c2C)CCC4)c1	14.3	4.0	-9.5	20.6	8.8	/	/
C=CCn1c(=O)c2ccccc2n2c(SCc3c(C(=O)OCC)oc4ccccc34)nnc12	35.1	-1.1	40.8*	4.2	41.9*	38.2*	17.2
CC1=C/C(=N\OC(=O)/C=C/c2ccccc2)C(C)=CC1=O	37.1	0.6	45.6*	1.2	42.7*	16.0	23.0
CC(O)(CS(=O)(=O)Cc1ccc(Cl)cc1)C(=O)Nc1cccc(C(F)(F)F)c1 (stereo not given)	6.9	-0.7	23.2	11.1	5.7	/	/
CC1CCN(C(=O)CSc2nc3c(c(=O)n2C)SC(C)C3)CC1 (stereo not given)	21.3	6.8	16.1	6.1	15.2	/	/
Cc1cccc(NC(=O)C2CCCN(C(=O)Nc3ccc(F)cc3)C2)c1 (stereo not given)	4.5	-0.1	-10.0	3.6	1.8	/	/
Cc1cc(N=Nc2ccccc2C(=O)O)c(C)c(C)c1O	-19.1	22.1	-90.5	28.8	-98.1	/	/
CC(=O)OCCCNc1cc(Sc2nc3ccccc3s2)c2nonc2c1[N+](=O)[O-]	43.8	41.6	90.6*	26.3	84.6*	91.1*	1.3
Cc1ccc(O)c(C(=O)/C=C/c2ccc3c(c2)OCCO3)c1	41.5	5.4	55.4*	22.7	58.7*	54.5*	50.5*
SMILES	tim23-1 inh	NALP1 yeast inh	tim10-1 inh	NLRP3 yeast inh	TIM10 inh	tim10-1 conf	TIM10 conf
COc1ccc(N2CCN(c3cc(C)c4ccc(C)cc4n3)CC2)cc1	11.1	7.8	20.6	15.7	5.2	/	/
Cc1sc2nc(C3CC3)nc(SCC(=O)N3CCc4ccccc4C3)c2c1C	29.5	32.7	37.8	0.5	22.8	/	/
COc1ccccc1C(=O)NCC(=O)N1CC=C(c2ccccc2)CC1	6.9	/	-18.0	17.8	2.8	/	/
COc1ccccc1Nc1nc(NCCCN(C)C)nc(N)c1[N+](=O)[O-]	10.5	17.2	12.2	0.5	-2.3	/	/
CN(C)S(=O)(=O)c1cccc(C(=O)Nc2cc(Cl)cc(Cl)c2)c1	33.6	-2.0	50.7*	13.1	41.5*	27.5	-27.0
Cc1ccc2c(c1)nnn2C1CCN(C(=O)C23CC4CC(CC(C4)C2)C3)CC1	43.6	-2.3	59.5*	-15.1	42.3*	40.5*	37.8*
Oc1ccc(C[C@@H]2CNC(=S)N2CCCCC2CCCCC2)cc1	37.7	-9.4	53.0*	8.2	40.4*	25.3	17.9
Cc1ccc2c(c1)-n1c(nc3ccc(C)cc3c1=O)C(Cc1ccccc1)NC2=O (stereo not given)	5.0	/	9.4	7.3	5.6	/	/
Cc1ccc(NC(=S)NCC2CCN(C(C)c3ccccc3)C2)cc1C (stereo not given)	-14.1	-0.9	-15.1	9.8	-9.7	/	/
CC(NC(=O)/C(C#N)=C/c1ccc([N+](=O)[O-])o1)c1ccccc1 (stereo not given)	-71.1	68.5*	50.4*	23.7	61.7*	23.1	92.8*
CC(=O)CC1=NC(C)(C)Cc2ccccc21	3.8	9.7	-7.8	19.3	9.0	/	/
CCOC(=O)C1CCN(C(=O)c2cc3c(OC)c(OC)c(OC)cc3[nH]2)CC1	8.2	9.9	-3.4	-7.4	-14.9	/	/
Cc1cccc(NC(=S)NNC(=O)c2csc3c2CCCC3)c1	20.3	3.0	44.9*	32.7	43.1*	45.0*	15.6
CCCCn1c(N)c(N(CC)C(=O)c2cccc(OC)c2)c(=O)[nH]c1=O	5.4	7.7	3.5	11.1	-20.4	/	/
O=C(Nc1cccc([N+](=O)[O-])c1)NC1CCCCCCC1	43.6	-1.0	42.7*	15.6	44.1*	36.2*	42.4*
Cc1nn(C(C)(C)C)c(OC(=O)c2ccco2)c1Sc1ccccc1	43.9	-7.0	49.3*	-3.1	46.9*	38.6*	46.1*
O=[N+]([O-])c1cccc(-c2ccc(/C=N/NC(=S)Nc3cccc(F)c3)o2)c1	47.4	/	51.6*	22.7	57.5*	46.2*	59.5*
